From PubChem BioAssay AID488975 (Johns Hopkins Ion Channel Center, 2010) come the findings set out here.

The whole screen tested about 310,000 compounds, of which about 2,600 (0.84%) were called active.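 How the source made its calls: active means B-score over 3 SD under the library average, and starting fluorescence ratio not unusually high; inactive means the rest.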 The sample as a whole holds a higher share of actives than the screen did.

In the experiment the target is High affinity choline transporter 1 (Homo sapiens) (UniProt Q9GZV3). Nature of the experiment: inhibitors of human choline transporter CHT (AID 488975).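 On B-score: choline stimulus applied at its EC90 after an EC20 pre-addition; B-score computed on integrated fluorescence ratio after choline addition.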 Conditions: CHT-expressing cells, membrane potential dye, choline response, at 10 µM; stronger effect = lower value.
Chain of High affinity choline transporter 1 (Homo sapiens) (Q9GZV3 whole entry, looked up): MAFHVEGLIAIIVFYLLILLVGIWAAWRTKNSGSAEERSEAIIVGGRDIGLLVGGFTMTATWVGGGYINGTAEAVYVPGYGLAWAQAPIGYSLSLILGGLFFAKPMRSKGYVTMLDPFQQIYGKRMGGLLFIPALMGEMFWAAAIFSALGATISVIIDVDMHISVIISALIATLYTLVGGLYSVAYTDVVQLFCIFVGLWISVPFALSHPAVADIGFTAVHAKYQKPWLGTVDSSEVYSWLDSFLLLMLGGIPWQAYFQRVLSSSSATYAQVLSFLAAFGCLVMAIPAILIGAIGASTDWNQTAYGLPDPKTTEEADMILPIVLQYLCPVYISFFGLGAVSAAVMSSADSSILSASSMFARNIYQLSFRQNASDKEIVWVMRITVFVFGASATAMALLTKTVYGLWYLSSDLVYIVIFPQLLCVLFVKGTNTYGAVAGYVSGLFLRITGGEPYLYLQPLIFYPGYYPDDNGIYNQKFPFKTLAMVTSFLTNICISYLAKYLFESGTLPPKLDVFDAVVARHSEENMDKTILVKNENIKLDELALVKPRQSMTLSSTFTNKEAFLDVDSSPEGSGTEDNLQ
Regarding `COc1ccccc1N1CCN(C(CNC(=O)Oc2ccccc2)c2cccnc2)CC1` (stereo not given), the B-score was -6.58 (active).

For `C[N+]1(C)CCOC(O)(c2ccc(-c3ccc(C4(O)C[N+](C)(C)CCO4)cc3)cc2)C1` (stereo not given), the B-score is -5.22 (active).

On to `COC(=O)C1=C(c2cc3ccccc3s2)C[C@@H]2CC[C@H]1N2C(=O)NCc1cccc2ccccc12`, for which the B-score result is “inactive”.

Turning to `COc1ccc2c(c1)[C@]13CCCCC1C(C2)N(C)CC3` (stereo not given in full), the B-score result was “inactive”.

In the case of `COC(=O)C(c1ccccc1)N1CCCCCC1` (stereo not given), the B-score entry was “inactive”.

As to `COc1ccc(CNCCc2c[nH]c3ccccc23)cc1OC`, the B-score entry is “inactive”.

Turning to `O=C(N/N=C/c1c(O)n(C2CC2)c(=S)[nH]c1=O)c1ccccc1`, the B-score result is “inactive”.

In the case of `COC(=O)C1=C(c2cc3ccccc3s2)C[C@@H]2CC[C@H]1N2C(=O)NC(C)C`, the B-score result is “inactive”.

Regarding `CC[C@H]1CC2CN3CCc4c([nH]c5ccccc45)C(C(=O)OC)(C2)C13` (stereo not given in full), the B-score entry was “inactive”.

As to `COc1ccc(N2C(=O)/C(=C/c3ccco3)C(=O)NC2=S)cc1`, the B-score result is “inactive”.

With `Cc1nc2ccccn2c1P(=S)(N1CCCCC1)N1CCCCC1`, the B-score was -6.55 (active).

On to `O=C(NCC(c1cccnc1)N1CCN(c2ccccc2)CC1)Oc1ccccc1` (stereo not given), for which the B-score entry is “inactive”.

As to `COC(=O)C1=C(c2ccccc2)C[C@@H]2CC[C@H]1N2C(=O)NCc1ccco1`, the B-score entry was “inactive”.

`C/C(=N/O)c1ccc2ccc3ccccc3c2c1`: the B-score entry was “inactive”.

Consider `C=CCN1C(=O)NC(=O)/C(=C/c2ccc(OCC(=O)Nc3ccc(C)cc3)cc2)C1=O`, for which the B-score result was “inactive”.
